PAFAH1B2 inh: blocks human PAF acetylhydrolase 1b catalytic subunit 2; P68402; recombinant PAFAH1B2, FP-rhodamine activity probe, fluorescence polarization; inhibition, % at 3.39 µM; 340,000 tested, 1.2% active;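 active means inhibition above the mean of all tested compounds plus 3 SD, cut at about 24% in these data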;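 further: 0% = enzyme with DMSO and 100% = wells lacking PAFAH1B2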
Target sequence (P68402 whole entry, looked up): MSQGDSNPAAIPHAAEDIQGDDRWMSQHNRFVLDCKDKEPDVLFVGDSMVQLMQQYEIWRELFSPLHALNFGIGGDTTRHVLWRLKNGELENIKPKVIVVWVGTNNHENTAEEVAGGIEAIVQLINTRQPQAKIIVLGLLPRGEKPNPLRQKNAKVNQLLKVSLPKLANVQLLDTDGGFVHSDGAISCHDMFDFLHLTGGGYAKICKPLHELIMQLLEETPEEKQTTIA
PAFAH1B3 inh: inhibitors of human PAFAH1B3; Q15102; recombinant PAFAH1B3, FP-rhodamine probe, fluorescence polarization; inhibition, % at 3.39 µM; 340,000 tested, 0.28% active; AID 492972;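 active means inhibition above the screen-wide average of all tested compounds plus 3 SD, cut at about 25% in these data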;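 further: 0% = enzyme with DMSO only and 100% = wells lacking PAFAH1B3 protein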
Target sequence (Q15102 whole entry, looked up): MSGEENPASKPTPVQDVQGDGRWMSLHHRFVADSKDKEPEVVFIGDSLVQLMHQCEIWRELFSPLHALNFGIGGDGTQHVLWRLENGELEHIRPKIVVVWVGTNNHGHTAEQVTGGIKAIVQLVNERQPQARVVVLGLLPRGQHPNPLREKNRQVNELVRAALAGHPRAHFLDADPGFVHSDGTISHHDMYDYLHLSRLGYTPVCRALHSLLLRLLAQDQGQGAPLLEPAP
rCAG RNA binder: molecules binding r(CAG) RNA repeats; 370,000 tested, 1.3% active; r(CAG) RNA repeat, TO-PRO-1 dye displacement fluorescence; inhibition, % at 3 µM;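 active means inhibition above the plate cutoff, the mean of all test compounds on that plate plus 3 SD, cut at about 35% in these data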;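 further: 0% = DMSO alone and 100% = 100 µM mitoxantrone as full dye displacement; higher means more dye released from RNA so lower well fluorescence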
ZTA counter: ZTA (EBV) inhibition in EBNA-1 counter-screen; ZTA-DNA binding, fluorescence polarization; 320,000 tested, 0.15% active; inhibition, % at 11 µM; in the data active means inhibition above about 33%
EBNA-1 inhibitor: blocks EBNA-1 binding to DNA. AID 1950. inhibition, % at 14.8 µM. 300,000 tested, 0.34% active. EBNA-1 DNA binding, fluorescence polarization; in the data active means inhibition above about 28%
PAFAH2 FP inh: inhibitors of human PAFAH2. Q99487. inhibition, % at 3.39 µM. 340,000 tested, 0.99% active. recombinant PAFAH2, FP-rhodamine activity probe, fluorescence polarization;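 active means inhibition above the mean over all tested compounds plus 3 SD, cut at about 30% in these data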;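 further: inhibitors block probe labeling of enzyme so polarization drops; 0% = enzyme with DMSO and 100% = wells lacking PAFAH2 protein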
Starred values were filed as active, the others as inactive. Shown are actives, neighbours in structure and some others; about 2.9% of the full set was active somewhere.

How did CC(=O)CC[C@@H]1CC[C@]2(CCCN(C(=O)c3ccccc3)C2)O1 do in these assays?
rCAG RNA binder: 0

Results for O=C(CCc1ccccc1)N[C@H]1[C@@H](OC(=O)c2ccco2)CCC[C@@]12C(=O)N(Cc1ccccc1)c1ccccc12 ?
rCAG RNA binder: 8

How did COc1cc(C2C(C#N)=C(N)Oc3c2ccc2ccccc32)ccc1OCC(=O)Nc1ccccc1C (stereo unspecified) do in these assays?
PAFAH1B2 inh: 0; PAFAH1B3 inh: -5; rCAG RNA binder: 36*; ZTA counter: -20; EBNA-1 inhibitor: -2; PAFAH2 FP inh: -14

What do the screens show for `O=C(O)C1Nc2ccc(Br)cc2C2C=CCC12` (stereo unspecified)?
PAFAH1B2 inh: 47*; PAFAH1B3 inh: 40*; ZTA counter: 24; EBNA-1 inhibitor: 22; PAFAH2 FP inh: 79*

What do the screens show for `O=C(O)c1cccc(-c2ccc(/C=c3/sc4nc5ccccc5n4c3=O)o2)c1`?
PAFAH1B2 inh: 15; PAFAH1B3 inh: 26*; rCAG RNA binder: 28; ZTA counter: 10; EBNA-1 inhibitor: -19; PAFAH2 FP inh: 21

How did Cc1ccc(-n2c(SCC(=O)C(C)(C)C)nnc2-c2cccc(C)c2)cc1 do in these assays?
rCAG RNA binder: -1

Results for O=C(O)c1ccccc1C(=O)NCCc1ccc(Cl)cc1 ?
PAFAH1B2 inh: 30*; PAFAH1B3 inh: 14; rCAG RNA binder: 1; ZTA counter: 6; EBNA-1 inhibitor: 3; PAFAH2 FP inh: 7

Results for CCOC(=O)Cc1nc(N2CCN(C=O)CC2)c2c(C)c(C(=O)OCC)sc2n1 ?
rCAG RNA binder: 6

How did CCCCCC(=O)N/N=C/c1ccc([N+](=O)[O-])o1 do in these assays?
PAFAH1B2 inh: 4; PAFAH1B3 inh: 7; rCAG RNA binder: 3; ZTA counter: 6; EBNA-1 inhibitor: -11; PAFAH2 FP inh: 4

How did Oc1ccc(C[C@H]2CNC(=S)N2C[C@H]2CCCN2C[C@H](Cc2ccccc2)N2C[C@H](Cc3ccccc3)N(CC3CCCCC3)C2=S)cc1 do in these assays?
rCAG RNA binder: 16

What do the screens show for `N#CC(=C(c1ccccc1)c1ccccc1)c1ccccc1`?
PAFAH1B2 inh: 24*; PAFAH1B3 inh: 5; rCAG RNA binder: 1; PAFAH2 FP inh: 0

How did Cn1c(=O)c2c(ncn2CC(=O)Nc2cccc(S(=O)(=O)Nc3ccccc3F)c2)n(C)c1=O do in these assays?
PAFAH1B2 inh: 4; PAFAH1B3 inh: -2; rCAG RNA binder: 11; ZTA counter: 11; EBNA-1 inhibitor: 13; PAFAH2 FP inh: 15

What do the screens show for `COc1ccc(C(C(=O)N(C)C2CCCC2)N(Cc2ccc(F)cc2)C(=O)c2csc(-c3ccccc3)n2)cc1OC` (stereo unspecified)?
rCAG RNA binder: 7

How did Cc1ccc(NC(=O)NCc2ccco2)cc1[N+](=O)[O-] do in these assays?
rCAG RNA binder: 3

Results for CC(Oc1ccc2c(-c3ccccc3)cc(=O)oc2c1)C(=O)N[C@H](Cc1c[nH]c2ccccc12)C(=O)O (stereo partly specified) ?
PAFAH1B2 inh: 76*; PAFAH1B3 inh: 10; rCAG RNA binder: 31; ZTA counter: 16; EBNA-1 inhibitor: -4; PAFAH2 FP inh: 15

Results for O=S(=O)(/N=C(/NS(=O)(=O)c1ccccc1)c1ccccc1)c1ccccc1 ?
PAFAH1B2 inh: 28*; PAFAH1B3 inh: 4; rCAG RNA binder: 10; ZTA counter: -23; EBNA-1 inhibitor: 0; PAFAH2 FP inh: 1

Results for O=C(Nc1ccc(Cl)cc1)c1ccc2sc([C@@H]3O[C@H](CO)[C@@H](O)[C@H]3O)nc2c1 ?
rCAG RNA binder: 5

How did CCOC(=O)c1csc(NC(=O)C2CCCN(S(=O)(=O)c3ccc(C)cc3)C2)n1 (stereo unspecified) do in these assays?
rCAG RNA binder: 1

How did O=S(=O)(NCCCc1ccccc1)c1ccc(F)c(F)c1 do in these assays?
PAFAH1B2 inh: 36*; PAFAH1B3 inh: -3; rCAG RNA binder: -4; ZTA counter: 0; EBNA-1 inhibitor: 3; PAFAH2 FP inh: 15

Bioassay records: PubChem, The Scripps Research Institute Molecular Screening Center
